Laboratory results as given in the supplement of paper PMC7411054.
Structures can show the parent of a compound that is named as a salt.

Key:
Assay in all cases: lowest phenotypically active concentration; higher = less potent
Conditions in all cases: treatment time: 24 h
[1] = test system: HepG2-ACTB-RAB5A
Procedure, shortened: (§1)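 The reporter lines, fifteen in total and built by gene editing in A549, HepG2 and WPMY1 cells, used BFP for segmentation alongside GFP and RFP/FusionRed markers. Each was treated at 0.3, 1, 3 or 9 µM for 24 h in four wells and then imaged live, with live-cell features normalised to solvent control wells. Deviation meant ≥3 of 4 wells beyond the 95th percentile of control Euclidean distances; reproducibility meant a median replicate Pearson correlation above the 95th percentile of non-replicates. Only conditions meeting both were scored as phenotypically active.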

[2] = test system: HepG2-GM130-SQSTM1
Procedure, shortened: as §1

[3] = test system: HepG2-TP53BP1-CLTA
Procedure, shortened: as §1

[4] = test system: HepG2-TUBA1B-RELA
Procedure, shortened: as §1

[5] = test system: WPMY1-TP53BP1-CLTA
Procedure, shortened: as §1

[6] = test system: WPMY1-TUBA1B-RELA
Procedure, shortened: as §1

[7] = test system: HepG2-CANX-COX4
Procedure, shortened: as §1

[8] = test system: WPMY1-ACTB-RAB5A
Procedure, shortened: as §1

[9] = test system: A549-TP53BP1-CLTA
Procedure, shortened: as §1

| Compound | lowest phenotypically active concentration [1] | lowest phenotypically active concentration [2] | lowest phenotypically active concentration [3] | lowest phenotypically active concentration [4] | lowest phenotypically active concentration [5] | lowest phenotypically active concentration [6] | lowest phenotypically active concentration [7] | lowest phenotypically active concentration [8] | lowest phenotypically active concentration [9] |
| --- | --- | --- | --- | --- | --- | --- | --- | --- | --- |
| N#C/C(=C/c1ccc(-c2cc(Cl)ccc2Cl)o1)C(=O)Nc1cccc2ncccc12 | 3 µM | – | – | – | – | – | – | – | – |
| CN1CCN(c2ccc(-c3cccc(CN4CCOCC4)c3)cc2NC(=O)c2c[nH]c(=O)cc2C(F)(F)F)CC1 | – | 9 µM | 9 µM | 9 µM | 9 µM | 9 µM | – | – | – |
| Cc1cc2nc(NCCCO)n(CC(=O)c3cc(C(C)(C)C)c(O)c(C(C)(C)C)c3)c2cc1C | 9 µM | – | – | 9 µM | – | – | – | – | – |
| N#Cc1cccc(-c2c[nH]c3ncnc(N4CCOCC4)c23)c1 | 3 µM | 3 µM | 3 µM | 1 µM | 3 µM | – | 3 µM | 9 µM | – |
| CC(CN(C)C)CN1c2ccccc2CCc2ccccc21 (stereo unspecified) [trimipramine] | 9 µM | – | – | 9 µM | – | – | – | 9 µM | – |
| Fc1ccc([C@@H]2CCNC[C@H]2COc2ccc3c(c2)OCO3)cc1 [paroxetine] | 9 µM | 9 µM | 9 µM | 3 µM | 9 µM | 9 µM | – | 9 µM | – |
| Cc1c(O)cccc1C(=O)N[C@@H](CSc1ccccc1)[C@H](O)CN1C[C@H]2CCCC[C@H]2C[C@H]1C(=O)NC(C)(C)C [nelfinavir] | 9 µM | 9 µM | – | 9 µM | – | 9 µM | 3 µM | 3 µM | – |
| CC(=O)Nc1ccc(NC(=S)NC(=O)c2ccc(C(C)(C)C)cc2)cc1 [Tenovin-1] | – | – | 9 µM | 3 µM | 1 µM | 1 µM | 3 µM | ≤ 0.3 µM | – |
| CCN(CCO)CCCC(C)Nc1ccnc2cc(Cl)ccc12 (stereo unspecified) [hydroxychloroquine] | – | 9 µM | – | 9 µM | – | 9 µM | – | 9 µM | – |
| CCSc1ccc2c(c1)N(CCCN1CCN(C)CC1)c1ccccc1S2 [thiethylperazine] | 9 µM | 9 µM | – | 9 µM | 9 µM | 9 µM | – | 9 µM | – |
| CN1C(=O)/C(=C2/Nc3ccccc3/C2=N/O)c2ccc(Br)cc21 | ≤ 0.3 µM | – | – | – | – | – | 3 µM | 1 µM | – |
| CC(=O)O[C@@H]1C[C@H]2C(C)(C)C(=O)C=C[C@]2(C)[C@H]2CC[C@@]3(C)[C@H](c4ccoc4)OC(=O)[C@H]4O[C@]43[C@@]21C [gedunin] | – | 9 µM | 3 µM | 9 µM | – | – | 1 µM | 3 µM | – |
| O=C(Nc1nc2cc(C(F)(F)F)cc(NC3CC3)n2n1)c1cccnc1 | – | – | 9 µM | 9 µM | 3 µM | – | 3 µM | 3 µM | – |
| CN1CCC(CN2c3ccccc3Sc3ccccc32)C1 (stereo unspecified) [methdilazine] | 9 µM | 9 µM | 9 µM | 9 µM | 9 µM | 9 µM | – | 9 µM | – |
| CCCCCCCCCCCCC/C=C/[C@@H](O)[C@H](CO)N(C)C [N,N-Dimethylsphingosine] | 3 µM | 9 µM | 3 µM | 9 µM | 9 µM | 3 µM | 3 µM | 3 µM | – |
| CN(C)CCCN1c2ccccc2Sc2ccc(C(F)(F)F)cc21 [triflupromazine] | 9 µM | – | – | 9 µM | – | 9 µM | – | 9 µM | – |
| CN(C)CC(O)Cn1c2ccc(Br)cc2c2cc(Br)ccc21 (stereo unspecified) [Wiskostatin] | 3 µM | 3 µM | 3 µM | 3 µM | 9 µM | 3 µM | 9 µM | 3 µM | – |
| NC(=O)C(c1ccccc1)(c1ccccc1)[C@@H]1CCN(CCc2ccc3c(c2)CCO3)C1 [darifenacin] | 9 µM | 9 µM | 9 µM | – | 9 µM | – | 9 µM | – | – |

| Compound | lowest phenotypically active concentration [1] | lowest phenotypically active concentration [2] | lowest phenotypically active concentration [3] | lowest phenotypically active concentration [4] | lowest phenotypically active concentration [5] | lowest phenotypically active concentration [6] | lowest phenotypically active concentration [7] | lowest phenotypically active concentration [8] | lowest phenotypically active concentration [9] |
| --- | --- | --- | --- | --- | --- | --- | --- | --- | --- |
| CN(C)CCCN1c2ccccc2CCc2ccc(Cl)cc21 [clomipramine] | 9 µM | – | 9 µM | 9 µM | 9 µM | 9 µM | – | 9 µM | – |
| O[C@H](CNC[C@H](O)[C@@H]1CCc2cc(F)ccc2O1)[C@@H]1CCc2cc(F)ccc2O1 [nebivolol] | 3 µM | – | 9 µM | 3 µM | 9 µM | 3 µM | – | 3 µM | – |
| O=C(CCCCCCC(=O)NO)NO | 9 µM | – | – | – | – | – | – | – | – |
| COc1cc2nccc(Oc3ccc(NC(=O)C4(C(=O)Nc5ccc(F)cc5)CC4)cc3)c2cc1OC | – | – | – | – | – | – | – | 3 µM | – |
| O=C(/C=C/c1ccc2ccccc2n1)c1ccncc1 | 3 µM | 9 µM | – | 9 µM | 9 µM | 9 µM | – | 9 µM | – |
| CCN1/C(=C/C(C)=O)Sc2ccc(O)cc21 | 9 µM | – | – | – | 9 µM | – | – | 9 µM | 9 µM |
| CCC(C)(C)C(=O)O[C@H]1C[C@@H](C)C=C2C=C[C@H](C)[C@H](CC[C@@H]3C[C@@H](O)CC(=O)O3)[C@H]21 [Simvastatin] | 1 µM | 1 µM | 3 µM | 1 µM | 3 µM | 3 µM | 1 µM | ≤ 0.3 µM | 9 µM |
| CCc1nc(-c2cccc(C)c2)c(-c2ccnc(NC(=O)c3ccccc3)c2)s1 | 9 µM | 1 µM | 3 µM | 1 µM | – | 9 µM | 1 µM | 9 µM | – |
| COc1ccccc1C(=O)Nc1cc2c(cc1N1CCCC1)n(C)c(=O)n2C | – | – | – | – | – | – | – | 9 µM | – |
| Nc1cc(N)c(N)cc1N [FAK Inhibitor 14] | – | – | 9 µM | 3 µM | 9 µM | 1 µM | – | 3 µM | – |
| O=c1cc(-c2ccccc2)oc2cc(O)cc(O)c12 [Chrysin] | – | – | – | – | 9 µM | – | – | – | – |
| CN1c2ccc([N+](=O)[O-])cc2N=C(c2ccc(C(=O)O)cc2)c2cc3c(cc21)C(C)(C)CCC3(C)C | – | – | – | 9 µM | – | – | – | – | – |
| CNC(=O)c1cc(Oc2ccc(NC(=O)Nc3ccc(Cl)c(C(F)(F)F)c3)c(F)c2)ccn1 [regorafenib] | 3 µM | ≤ 0.3 µM | ≤ 0.3 µM | ≤ 0.3 µM | 9 µM | – | 3 µM | – | 9 µM |
| Cc1ccc(S(=O)(=O)n2c(N)nc3ccccc32)cc1 | 9 µM | – | – | – | – | – | – | – | – |
| Cc1ccc(NC(=O)c2cccc(C(C)(C)C#N)c2)cc1Nc1ccc2ncn(C)c(=O)c2c1 | ≤ 0.3 µM | ≤ 0.3 µM | ≤ 0.3 µM | ≤ 0.3 µM | 9 µM | – | ≤ 0.3 µM | 3 µM | 1 µM |
| CCC(=O)N1CCOc2c(cc(-c3ccc(OC)c(OC)c3)cc2OC[C@H]2CCCN(C)C2)C1 | 9 µM | – | – | 9 µM | – | – | 9 µM | – | – |
| CC1CNCCN1S(=O)(=O)c1cccc2cnccc12 (stereo unspecified) [H-7 dihydrochloride] | – | 9 µM | – | 9 µM | – | 9 µM | 9 µM | 9 µM | – |
| COc1ccc(CCc2nc3cc(-c4c(C)noc4C)ccc3n2C[C@H](C)N2CCOCC2)cc1Cl | 3 µM | 9 µM | 9 µM | 9 µM | – | 9 µM | 9 µM | 9 µM | – |
